Screens as filed in PubChem BioAssay.
PV pol inh – poliovirus RdRp elongation inhibitors, primary screen, biochemical, fluorescence polarization, total intensity | 150,000 compounds, 0.66% hits | poliovirus polymerase elongation; stronger effect = lower value | AID 588519, 2011 | Genome polyprotein (Poliovirus type 1 (strain Mahoney)), P03300 | % elongation, % (compound at 16.7 µg/mL); in the data active = % elongation below about 90%
MbtI inh – MbtI salicylate synthase inhibitors, primary screen, biochemical, fluorescence intensity. P9WFX0. purified MbtI enzyme, fluorescence intensity read-out. inhibition, % (no concentration beside the values). 100,000 compounds, 0.89% hits; in the data active = inhibition mostly above about 56%, no sharp cut-off; inactive = mostly below about 77%
Target sequence (P9WFX0 whole entry, looked up): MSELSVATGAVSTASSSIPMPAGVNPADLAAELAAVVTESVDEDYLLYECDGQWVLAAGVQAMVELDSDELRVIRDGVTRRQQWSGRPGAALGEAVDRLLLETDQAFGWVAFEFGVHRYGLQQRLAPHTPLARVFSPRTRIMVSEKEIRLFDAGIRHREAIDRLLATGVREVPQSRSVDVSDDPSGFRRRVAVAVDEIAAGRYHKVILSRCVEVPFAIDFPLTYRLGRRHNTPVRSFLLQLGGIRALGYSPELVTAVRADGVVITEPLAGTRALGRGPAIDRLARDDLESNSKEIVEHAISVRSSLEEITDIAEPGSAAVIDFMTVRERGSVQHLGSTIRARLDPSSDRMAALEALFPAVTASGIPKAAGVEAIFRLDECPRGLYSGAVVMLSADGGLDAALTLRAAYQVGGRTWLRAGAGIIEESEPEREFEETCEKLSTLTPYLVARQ
AID504770 – growth inhibition of E. coli YBA685, primary screen, V. cholerae RctB inhibitors; E. coli YBA685 rctB-dependent plasmid, OD600 growth, 3 h; stronger effect = lower value; z-score (test concentration not listed); 130,000 compounds, 0.27% hits; AID 504770, 2011; in the data active = z-score below about -2, passing the limit was not always enough
Mtb MenB inh – M. tuberculosis MenB inhibitors, primary screen, biochemical, absorbance | inhibition, % (test concentration not listed) | 100,000 compounds, 0.43% hits | 1,4-dihydroxy-2-naphthoyl-CoA synthase (Mycobacterium tuberculosis (strain ATCC 25618 / … | MenB enzyme assay, absorbance read-out | AID 540299, 2011; in the data active = inhibition above about 21%, passing the limit was not always enough
* = called active by the depositor; . = no result given; ! = not confirmed by another sample. The list is not random: actives were taken first. Their share in the collection is about 1.5%.

SMILES	PV pol inh	MbtI inh	AID504770	Mtb MenB inh
O=C(c1ccc2c(=O)[nH][nH]c(=O)c2c1)N1CCN(c2cccc(C(F)(F)F)c2)CC1	103.0	-3.6	-0.9	-35.3
Cc1cccc(OCc2nc(-c3ccccc3)no2)c1	103.0	3.0	0.4	.
COC(=O)c1ccc(C(=S)NCC(OC)OC)cc1	79.0*	86.5*	0.1	-61.2
N#CC(C#N)=NNc1ccccc1	99.0	8.3	-3.65*	-406.2
COc1ccc(NC(=O)CCc2nc3cc(S(=O)(=O)N4CCCCC4)ccc3n2C)cn1	79.0	95.0*	0.4	-26.5
CCOC(=O)Nc1cncc(Br)c1	.	.	0.1	.
C=CCNC(=O)C1CC(=O)N(c2ccc(OCC(=O)Nc3cc(C)cc(C)c3)cc2)C1 (stereo not given)	108.0	.	-0.95	-14.4
Cn1ccsc1=NC(=O)/C=C/c1ccc(S(=O)(=O)N2CCOCC2)cc1	103.0	11.4	-0.15	-17.6
CCNc1nc(NC2CC2)nc(N(C)C#N)n1	102.0	-14.0	-1.3	-6.3
Cc1ccc(N(CC(=O)Nc2ccc(C)c(Cl)c2)S(=O)(=O)c2cccs2)cc1	89.0*	.	.	.
CCN1CCN(CCC(=O)Nc2ccc(-c3ccccc3)cc2)CC1	100.0	13.6	-0.4	.
C/C(=N\O)c1sc(-c2ccc(Cl)cc2)nc1C	.	.	-0.85	.
COc1cc(Cc2cnc(N)nc2N)cc(OC)c1OC	100.0	-5.2	-3.1*	-12.1
Cn1c(=O)[nH]c2nncnc2c1=O	43.0*	6.2	-1.7	-152.0
COc1ccccc1-c1nn(CCC(=O)NCCCN2CCCC2=O)c2nc(C)cc(C)c12	104.0	86.5	-0.25	-34.5
CC12CCC(=O)N1C(C(=O)O)Cc1c2[nH]c2ccccc12 (stereo not given)	85.0*	-5.4	-0.45	-18.4
c1ccc2[nH]c(SCCCN3CCCCC3)nc2c1	99.0	7.8	-0.4	-18.7
COc1ccccc1NS(=O)(=O)c1ccc2oc(=S)n(CN3CCCC3)c2c1	103.0	12.6	-0.75	-11.7
CCOc1cccc(CNCC2NCCc3ccccc32)c1O (stereo not given)	.	-15.4	-1.25	.
S=c1[nH]nc(Nc2ccccc2)n1-c1ccccc1	97.0	57.7*	-0.15	-20.7
Cc1cccc(-c2nnc(SCC(N)=O)n2C2CCCCC2C)c1 (stereo not given)	103.0	-1.6	-0.65	7.7
CC(C)Nc1nn(CN2CCN(C(=O)c3ccccc3)CC2)c(=S)s1	91.0	76.8*	-0.5	-3.3
CC(C)S(=O)(=O)c1csc(C(=O)OCC(=O)c2ccccc2)c1N	.	.	-0.05	.
CC(C(=O)O)c1ccc(N2Cc3ccccc3C2=O)cc1 (stereo not given)	102.0*!	-4.0	0.45	-14.1
Cc1sc2nc[nH]c(=O)c2c1C	94.0	87.3*	-0.45	-9.1
SMILES	PV pol inh	MbtI inh	AID504770	Mtb MenB inh
Cc1cc(C(=O)CSc2nncn2C)c(C)n1CCc1ccc(Cl)cc1	106.0	9.1	0.25	-17.5
COc1ccc(C2C(C#N)=C(N)Oc3c2ccc2cccnc32)cc1 (stereo not given)	102.0	11.2	0.9	33.1*
FC(F)(F)c1cc(C(F)(F)F)n2[nH]c(=S)nc2n1	98.0	95.7*	-0.3	-102.6
O=C(NCCC1=CCCCC1)Nc1c[nH]c2ccccc12	100.0	-72.8	1.15	8.1
Cc1cc(C(F)(F)F)c(C#N)c(=S)[nH]1	104.0	80.9	1.5	-33.2
CC(C)c1ccc(-c2nnn(CC(=O)OC3CCCCC3)n2)cc1	101.0	-5.6	-0.4	0.0
CNC(=S)NC1CCN(Cc2ccccc2)CC1	104.0	1.1	-1.3	-17.6
C=CCn1c(NCc2ccccc2)nc2ccccc21	106.0	.	-0.75	-3.5
N#Cc1c(N)cc(N)[nH]c1=S	104.0	96.8*	-0.8	-0.9
COCCn1c(=NC(=O)c2cccc(OC)c2)sc2cc(Br)ccc21	.	.	-1	.
O=C(O)CCN1C(=O)CSc2ccccc21	105.0	102.6	-0.45	-8.7
Cc1cc(NC(=O)C2CC(=O)N(C(C)(C)C)C2)no1 (stereo not given)	101.0	-2.7	-0.6	19.1
c1ccn2c(c1)nc1c2nc2ccccn21	101.0	77.4	-0.55	-18.1
CC(C(=O)N1CCCCC1)N1Cc2ccccc2C1=O (stereo not given)	101.0	-7.2	-0.35	6.0
COc1cccc(OC)c1C(=O)N(C(=O)c1c(OC)cccc1OC)c1oc(-c2ccco2)c(-c2ccco2)c1C#N	103.0	17.3	1.05	12.2
COc1ccc(-n2nc3c(N4CCCC(C(=O)NCc5ccc(C)cc5)C4)nnc(C)c3c2C)cc1 (stereo not given)	89.0*	.	.	.
S=c1[nH]nc(-c2ccncc2)n1C1CC1	.	59.8*	1.4	9.0
CN1CCN(C(c2ccccn2)c2c(-c3ccccc3)n(O)c3ccccc23)CC1 (stereo not given)	88.0*	22.4	-0.15	-9.2
COc1ccc(CC(=O)Nc2sc3c(c2C(=O)Nc2ccc(C)cc2)CCCCC3)cc1	89.0*	.	.	.
CCOC(=O)CCc1c(CC(=O)OCC)c[nH]c1/C=N/O	50.0*	-9.1	-0.25	-20.6
C=CCN(CC=C)Cn1[nH]c(-c2cccs2)nc1=S	99.0	95.7*	-0.1	-3.2
CC(C)(C)NS(=O)(=O)Nc1ccccc1	101.0	0.3	0.85	35.9*
CCOC(=O)CSc1nc(-c2ccccc2)ns1	93.0	52.0*	-0.05	-2.1
O=C(C1=Cc2sc3c(c2CS1)CCCC3)N1CCC2(CC1)OCCO2	104.0	95.1*	0.55	-15.3
COc1ccc(CCN2C(=O)CC(=O)NC2=S)cc1OC	100.0	27.4	-0.35	-120.7
SMILES	PV pol inh	MbtI inh	AID504770	Mtb MenB inh
Cc1csc(Nc2ccccc2)n1	95.0	72.1*	-0.85	.
CCN(CC)Cn1c(=S)oc2ccc(Cl)cc21	104.0	64.4*	-0.4	-41.4
Cc1cnc(C)c(N(C)C)n1	57.0*	70.2	1.15	31.3*
CC(C)NC(=O)C1CC(=O)N(Cc2ccccc2)C1 (stereo not given)	105.0	-5.2	0.85	9.6
Cc1ccccc1Nc1nn2c(=O)c3ccc(C(=O)NCc4ccccc4)cc3nc2s1	104.0	.	.	.
O=C1C=CC(=O)C(CCC2=CC(=O)C=CC2=O)=C1	101.0	98.1*	0.6	14.2
Clc1nc(Cl)nc(NCCC2=CCCCC2)n1	78.0*	7.9	1.95	17.1
CCc1ccc(C(=O)CSc2nnc(-c3nn(Cc4ccccc4)c(=O)c4ccccc34)o2)cc1	101.0	1.7	-0.05	-3.5
O=C(Cn1c(C(=O)NCc2ccco2)cc2sccc21)c1ccccc1	104.0	11.6	1.1	23.5*
CCOC(=O)c1cnc(NNC(=O)C(F)(F)F)nc1C(F)(F)F	101.0	8.6	-1	-14.4
Nc1nc(-c2cccs2)c(C(=O)C(F)(F)F)s1	100.0	63.0*	-0.4	-5.9
O=c1c(Cl)c(Cl)cnn1Cc1cc(=O)n2ccsc2n1	93.0	6.2	-0.65	-27.2
COC(=O)c1ccc(O)c(C(=O)OC)c1	0.0*	-126.2	-0.15	-2.5
CCc1ccc(/C(N)=N/O)cc1	96.0	-5.6	-0.5	-11.1
